Assay results from PubChem BioAssay AID1159580 (chemical genetic matrix, 2015).
“And” between values parts separate entries of the source, which are not always exact repeats. Equal entries are not always repeated. Screen size: about 5,500 compounds; about 2,000 (36%) were called active. About 18% were inconclusive and are not listed. No stated cut-off is given here; in the data, active means normalized growth mostly below about 0.91 (no sharp cut-off); inconclusive means no clear call, values can overlap the other calls; inactive means mostly above about 0.92. This is one part of the list.

Experiment: chemical genetic growth profiling, strain panel (AID 1159580);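 further: tested at 20 µM; growth read once vehicle control cultures reached saturation at 30 °C; 1 = growth at the plate median or of vehicle wells; lower values mean less growth of the strain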
Settings: S. cerevisiae deletion strains, growth OD

Measured: normalized growth

COc1cc(O)cc(OC)c1OC
inactive: locus YAL013W, strain DEP1, hits give low values 1.05 | locus YAL021C, strain ccr4, hits give low values 0.982 | locus YAL026C, strain drs2, hits give low values 0.974 | locus YAL030W, strain snc1, hits give low values 0.977 | locus YBL061C, strain skt5, hits give low values 0.98 | locus YBR009C, strain hhf1, hits give low values 0.964 | locus YBR021W, strain FUR4, hits give low values 1.01 | locus YBR023C, strain chs3, hits give low values 0.999 | locus YBR171W, strain sec66, hits give low values 0.978 | locus YBR229C, strain ROT2, hits give low values 1.01 | locus YBR231C, strain swc5, hits give low values 0.992 | locus YBR279W, strain paf1, hits give low values 0.992 | locus YCL011C, strain gbp2, hits give low values 0.969 | locus YCL016C, strain dcc1, hits give low values 0.997 | locus YCL029C, strain bik1, hits give low values 1.01 | locus YCL061C, strain MRC1, hits give low values 0.986 | locus YCL069W, strain vba3, hits give low values 0.978 | locus YCR088W, strain abp1, hits give low values 0.987 | locus YDL005C, strain med2, hits give low values 0.967 | locus YDL035C, strain GPR1, hits give low values 1.05 | locus YDL040C, strain nat1, hits give low values 0.989 | locus YDL074C, strain BRE1, hits give low values 1.04 | locus YDL101C, strain DUN1, hits give low values 1.02 | locus YDL134C, strain PPH21, hits give low values 1.01 | locus YDL185W, strain tfp1, hits give low values 1 | locus YDL192W, strain arf1, hits give low values 1.03 | locus YDR001C, strain nth1, hits give low values 0.972 | locus YDR069C, strain doa4, hits give low values 0.962 | locus YDR101C, strain arx1, hits give low values 1 | locus YDR137W, strain rgp1, hits give low values 0.998 | locus YDR159W, strain sac3, hits give low values 0.925 | locus YDR162C, strain NBP2, hits give low values 1.06 | locus YDR195W, strain ref2 0.918 | locus YDR297W, strain sur2, hits give low values 0.986 | locus YDR318W, strain mcm21, hits give low values 1.01 | locus YDR334W, strain swr1, hits give low values 0.975 | locus YDR335W, strain msn5, hits give low values 0.991 | locus YDR388W, hits give low values 1.01 | locus YDR392W, strain spt3, hits give low values 0.942 | locus YDR502C, strain sam2, hits give low values 0.999 | locus YEL003W, strain gim4, hits give low values 0.987 | locus YEL037C, strain rad23, hits give low values 0.988 | locus YEL061C, strain CIN8 (second series), hits give low values 0.961 | locus YEL061C, strain CIN8, hits give low values 1.02 | locus YER015W, strain faa2, hits give low values 1 | locus YER016W, strain bim1, hits give low values 0.995 | locus YER110C, hits give low values 1 | locus YER111C, strain swi4, hits give low values 0.967 | locus YER155C, strain BEM2 (second series), hits give low values 0.97 | locus YER155C, strain BEM2, hits give low values 1.02 | locus YER167W, strain BCK2, hits give low values 1.02 | locus YFR010W, strain ubp6, hits give low values 0.962 | locus YGL078C, strain dbp3, hits give low values 1.01 | locus YGL086W, strain mad1, hits give low values 1.01 | locus YGL167C, strain pmr1, hits give low values 0.954 | locus YGL173C, strain kem1, hits give low values 0.99 | locus YGL227W, strain vid30, hits give low values 0.97 | locus YGL240W, strain doc1, hits give low values 0.945 | locus YGL248W, strain PDE1, hits give low values 1.04 | locus YGL253W, strain hxk2, hits give low values 0.995 | locus YGR135W, strain pre9, hits give low values 1.01 | locus YGR252W, strain gcn5, hits give low values 1.03 | locus YHR013C, strain ard1, hits give low values 0.923 | locus YHR027C, strain rpn1, hits give low values 0.993 | locus YHR030C, strain SLT2, hits give low values 1.02 and 0.996 | locus YHR079C, strain IRE1 (second series), hits give low values 0.995 | locus YHR079C, strain IRE1, hits give low values 0.983 | locus YHR094C, strain hxt1, hits give low values 0.992 | locus YHR129C, strain ARP1, hits give low values 1.02 | locus YHR142W, strain chs7, hits give low values 1.01 | locus YHR200W, strain rpn10, hits give low values 1.01 | locus YIL066C, strain RNR3, hits give low values 1.03 | locus YIL073C, strain SPO22, hits give low values 1.06 | locus YIL125W, strain kgd1, hits give low values 1.01 | locus YIR030C, strain dcg1, hits give low values 1 | locus YJL092W, strain hpr5, hits give low values 0.982 | locus YJL095W, strain BCK1 (second series), hits give low values 0.996 | locus YJL095W, strain BCK1, hits give low values 1.05 and 0.999 | locus YJL115W, strain asf1, hits give low values 0.992 | locus YJL129C, strain trk1, hits give low values 0.97 | locus YJL134W, strain LCB3, hits give low values 1.03 | locus YJL154C, strain vps35, hits give low values 0.983 | locus YJL164C, strain tpk1, hits give low values 0.971 | locus YJL166W, strain qcr8, hits give low values 0.993 | locus YJL168C, strain set2, hits give low values 1.01 | locus YJL187C, strain SWE1 (second series), hits give low values 1.03 | locus YJL187C, strain SWE1, hits give low values 0.977 | locus YJR043C, strain POL32, hits give low values 1.05 | locus YJR066W, strain TOR1, hits give low values 0.905 | locus YKL009W, strain mrt4, hits give low values 1.05 | locus YKL068W, hits give low values 1.01 | locus YKL085W, strain MDH1 (second series), hits give low values 1.02 | locus YKL085W, strain MDH1, hits give low values 1.02 | locus YKL160W, strain elf1, hits give low values 1 | locus YKR001C, strain vps1, hits give low values 1.01 | locus YKR026C, strain gcn3, hits give low values 0.945 | locus YKR091W, strain srl3, hits give low values 0.968 | locus YLL001W, strain dnm1, hits give low values 0.994 | locus YLL026W, hits give low values 0.998 | locus YLL041C, strain sdh2, hits give low values 1 | locus YLR027C, strain aat2, hits give low values 0.986 | locus YLR039C, strain RIC1, hits give low values 1.11 | locus YLR058C, strain SHM2, hits give low values 1.03 | locus YLR102C, strain apc9, hits give low values 0.99 | locus YLR113W, strain HOG1, hits give low values 1.04 | locus YLR221C, strain rsa3, hits give low values 0.97 | locus YLR258W, strain gsy2, hits give low values 0.996 | locus YLR262C, strain YPT6 (second series), hits give low values 0.992 | locus YLR262C, strain YPT6, hits give low values 1.15 | locus YLR268W, strain sec22, hits give low values 1.03 | locus YLR320W, strain mms22, hits give low values 0.984 | locus YLR342W, strain FKS1 (second series), hits give low values 1.04 | locus YLR342W, strain FKS1, hits give low values 0.957 | locus YLR357W, strain rsc2, hits give low values 0.948 | locus YLR370C, strain arc18, hits give low values 0.955 | locus YLR371W, strain rom2, hits give low values 1 | locus YLR384C, strain iki3, hits give low values 0.937 | locus YLR418C, strain cdc73, hits give low values 1.01 | locus YML016C, strain PPZ1, hits give low values 1.02 | locus YML032C, strain rad52, hits give low values 1.01 | locus YML120C, strain ndi1, hits give low values 0.97 | locus YML124C, strain tub3, hits give low values 1.01 | locus YMR058W, strain fet3, hits give low values 0.97 | locus YMR078C, strain ctf18, hits give low values 1 | locus YMR125W, strain sto1, hits give low values 0.984 | locus YMR129W, hits give low values 0.962 | locus YMR205C, strain PFK2, hits give low values 0.95 | locus YMR223W, strain ubp8, hits give low values 0.993 | locus YMR231W, strain pep5, hits give low values 0.994 | locus YMR307W, strain GAS1, hits give low values 1.08 | locus YNL067W, strain RPL9B, hits give low values 1.03 | locus YNL071W, strain lat1, hits give low values 0.994 | locus YNL128W, strain TEP1, hits give low values 1.07 | locus YNL153C, strain GIM3, hits give low values 1.01 | locus YNL183C, strain NPR1, hits give low values 0.928 | locus YNL209W, strain ssb2, hits give low values 0.983 | locus YNL233W, strain BNI4, hits give low values 1.03 | locus YNL248C, strain rpa49, hits give low values 1 | locus YNL250W, strain rad50, hits give low values 1.03 | locus YNL271C, strain bni1, hits give low values 1.01 | locus YNL298W, strain CLA4, hits give low values 1 | locus YNL307C, strain MCK1, hits give low values 0.996 | locus YNL322C, strain KRE1 (second series), hits give low values 0.964 | locus YNR049C, strain mso1, hits give low values 0.986 | locus YNR052C, strain pop2, hits give low values 0.996 | locus YOL006C, strain TOP1, hits give low values 1.22 | locus YOL012C, strain htz1 1.19 | locus YOL147C, strain pex11, hits give low values 1 | locus YOR001W, strain rrp6, hits give low values 1.01 | locus YOR061W, strain CKA2, hits give low values 1.04 | locus YOR069W, strain VPS5, hits give low values 1.01 | locus YOR070C, strain gyp1, hits give low values 0.993 | locus YOR080W, strain dia2, hits give low values 0.977 | locus YOR083W, strain WHI5, hits give low values 1 | locus YOR106W, strain vam3, hits give low values 1 | locus YOR136W, strain idh2, hits give low values 1.01 | locus YOR144C, strain elg1, hits give low values 1 | locus YOR184W, strain ser1, hits give low values 1.05 | locus YOR231W, strain MKK1, hits give low values 1 | locus YOR265W, strain rbl2, hits give low values 0.96 | locus YOR270C, strain vph1, hits give low values 0.986 | locus YOR290C, strain snf2, hits give low values 0.921 | locus YOR316C, strain cot1, hits give low values 0.993 | locus YPL051W, strain arl3, hits give low values 1.01 | locus YPL078C, strain atp4, hits give low values 0.988 | locus YPL106C, strain sse1, hits give low values 0.944 | locus YPL240C, strain hsp82, hits give low values 0.981 | locus YPL256C, strain CLN2, hits give low values 0.978 | locus YPR119W, strain clb2, hits give low values 1 | locus YPR141C, strain kar3, hits give low values 1.01 | locus YPR163C, strain tif3, hits give low values 1 | locus YPR167C, strain met16, hits give low values 1.01 | strain wtn01, hits give low values 1.02
